# Screening results deposited in PubChem BioAssay by Broad Institute.
# PGC1a acetyl inh = lowers PGC1a acetylation signal in U2OS cells; AlphaScreen anti-acetyl-lysine; with virally co-expressed GCN5 acetyltransferase; inhibition, % at 15.6 µM; actives 0.17% (n = 350,000); AID 651687;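 active = every replicate shows inhibition of at least 40%; inconclusive = mean inhibition at least 40% but some replicate below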;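 note: 0% = neutral control wells and 100% = positive control wells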
# EWS-Fli inh = blocks EWS/Fli oncoprotein-driven transcription; A673 NR0B1-luciferase reporter, viability-normalised; inhibition, % at 12.6 µM; actives 0.67% (n = 350,000); AID 651661;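 active = mean inhibition of at least 50% after viability correction, with every replicate also passing that limit; inconclusive = mean reaches 50% but only one of two replicates passes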;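 note: firefly luciferase signal divided by Alamar Blue viability fluorescence both relative to DMSO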
# LMP1 NFkB inh = Epstein-Barr LMP1 NF-kappaB reporter inhibition | inhibition, % at 12.5 µM | LMP1-induced NF-kappaB luciferase reporter cells, luminescence | actives 0.69% (n = 350,000); in the data active = inhibition above about 41%; inconclusive = no clear call, values can overlap the other calls;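 note: 0% = neutral control wells and 100% = reference inhibitor control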
# MITF TRPM1 inh = inhibitors of MITF-driven TRPM1 promoter in melanoma cells; SK-MEL-5 TRPM1 promoter luciferase, 24 h; inhibition, % at 12.5 µM; actives 0.83% (n = 330,000); AID 488899;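 active = mean inhibition across replicates of 60% or more, whatever share of single replicates reaches that level; inconclusive = some that reach 60%, reason not given; inactive = mean inhibition across replicates below 60%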
# LGR2 antag = Drosophila LGR2 receptor signaling inhibition; HEK293 LGR2, CRE-luciferase, bursicon-stimulated, 4 h; inhibition, % at 9.99 µM; actives 0.35% (n = 380,000);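 active = drop in luminescence signal, shown as inhibition above about 50% in the replicate tests, limit read from the data, passing the limit was not always enough; inconclusive = probably only some replicates passing the limit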;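 note: agonist challenge used bursicon conditioned medium at about half maximal strength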
# PAX8 reporter = PAX8 transcriptional activity inhibition; actives 1.2% (n = 360,000); inhibition, % at 12.6 µM; AID 652154; RMG-I TPO-luciferase reporter, SteadyGlo, 24 h;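 active = mean replicate inhibition at least 60% with every replicate also reaching 60%; inconclusive = only one of the two criteria is met; inactive = mean below 60% and not all replicates reaching 60%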;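 note: luciferase light reporting Pax8 driven TPO promoter activity; plate controls were median of neutral control wells for no effect and mitoxantrone controls for full effect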
# * marks the source's active call; other numbers are inactive results; ? = inconclusive; · = not tested or not shown. Shown are actives, neighbours in structure and some others; about 2.2% of the full set was active somewhere.
SMILES,PGC1a acetyl inh,EWS-Fli inh,LMP1 NFkB inh,MITF TRPM1 inh,LGR2 antag,PAX8 reporter
C[C@H](CO)N1C[C@H](C)[C@H](CN(C)C(=O)CN(C)C)Oc2ncc(-c3ccc(C(=O)N(C)C)cc3)cc2C1=O,13,12,·,·,9,·
O=C(C1CCOCC1)N1CC2(C1)[C@@H](c1ccccc1)[C@@H](CO)N2Cc1ccccc1F,-5,-8,·,·,22,-8
Oc1c(C(Nc2nc3ccccc3s2)c2ccco2)ccc2cccnc12 (configuration not stated),-6,·,61*,33,·,·
CCOC(=O)CSc1nnc(CCCCCN2C(=O)c3cccc4cccc(c34)C2=O)o1,4,2,3,9,-10,2
Cc1ccc(S(=O)(=O)Nc2ccc3c(c2)CC(=O)N([C@@H](C)CO)C[C@H](C)[C@H](CN(C)Cc2ccc(Cl)c(Cl)c2)O3)cc1,-4,69*,·,·,30,6
N#C[C@@H]1[C@@H](c2ccc(-c3cccc(F)c3)cc2)[C@H](CO)N1C(=O)NC1CCCC1,7,8,·,·,23,89*
CC(=O)C1=C(O)C(=O)N(CCc2ccccc2)C1c1ccccc1[N+](=O)[O-] (configuration not stated),·,13,-3,3,-6,122*
O=C(Nc1ccc(F)cc1)N1CC(=O)N2[C@@H](CO)[C@@H](c3ccc(-c4ccc(F)cc4)cc3)[C@@H]2C1,-3,7,·,·,-8,0
COc1ccc(S(=O)(=O)Nc2ccc3c(c2)C(=O)N([C@@H](C)CO)C[C@@H](C)[C@H](CN(C)Cc2ccc(C(F)(F)F)cc2)OCCCC[C@H](C)O3)cc1,-3,19,·,·,3,96*
Cc1ccc(S(=O)(=O)N(C)C[C@@H]2OCCCC[C@H](C)Oc3ccc(NS(=O)(=O)c4c(C)noc4C)cc3C(=O)N([C@@H](C)CO)C[C@@H]2C)cc1,0,12,·,·,-5,11
C[C@@H]1CN([C@H](C)CO)C(=O)c2cc(NS(=O)(=O)c3ccc(Cl)cc3)ccc2O[C@@H](C)CCCCO[C@H]1CN(C)C(=O)Nc1ccc(C(F)(F)F)cc1,8,33,·,·,4,102*
C[C@H]1CN([C@@H](C)CO)C(=O)Cc2cc(NC(=O)CCCN(C)C)ccc2O[C@@H]1CN(C)C(=O)Nc1ccc2c(c1)OCO2,9,·,·,·,0,-20
COc1cc(/C=C2\SC(=Nc3ccccc3OC)NC2=O)ccc1O,·,35,1,46,6,71*
C[C@@H]1CN([C@@H](C)CO)C(=O)Cc2cc(NC(=O)CCCN(C)C)ccc2O[C@H]1CN(C)Cc1ccc(C(F)(F)F)cc1,1,·,·,·,-2,10
CO[C@@H]1CN(C)C(=O)c2ccc(NC(=O)C3CC3)cc2OC[C@H](C)N(C(=O)c2ccncc2)C[C@H]1C,9,-6,·,·,0,-15
O=C(Nc1ccc(F)cc1)N1CC(=O)N2[C@@H](CO)[C@H](c3ccc(-c4ccc(F)cc4)cc3)[C@@H]2C1,10,-3,·,·,19,101*
CCSc1nc(-c2ccccc2)nc(C(Cl)Cl)n1,-4,50,67*,96*,23,96*
CS(=O)(=O)N1CC2(C1)[C@H](c1ccccc1)[C@H](CO)N2CCC(F)(F)F,-1,-2,·,·,-4,-7
Cc1noc(C)c1S(=O)(=O)N(C)C[C@@H]1OCCCC[C@H](C)Oc2ccc(NS(=O)(=O)c3cccs3)cc2C(=O)N([C@H](C)CO)C[C@@H]1C,9,7,·,·,-5,24
COc1ccc2sc3cccc(NCCN(C)C)c3c(=O)c2c1,·,-25,·,·,-4,-38
CC(=O)N1CCc2cc(S(=O)(=O)C(C)CC(=O)NCc3ccco3)ccc21 (configuration not stated),·,6,4,·,56*,5
O=C(CCNc1cccc(F)c1)c1cc2ccccc2o1,6,-7,46*,-8,-38,8
CCC(=O)N1CC[C@H]2[C@H](CO)Nc3ccc(-c4ccc(C(=O)N(C)C)cc4)cc3[C@H]21,-3,4,·,·,-17,-7
CN1/C(=C/C(=O)c2nc(S(C)(=O)=O)ncc2Cl)C(C)(C)c2ccccc21,83*,·,60*,106*,·,·
CCOC(=O)C(C#N)=C1CCN(Cc2ccccc2)CC1,-13,-5,-3,-4,9,10
SMILES,PGC1a acetyl inh,EWS-Fli inh,LMP1 NFkB inh,MITF TRPM1 inh,LGR2 antag,PAX8 reporter
Oc1ccc(CNc2ccccc2F)c2cccnc12,-5,-2,8,65*,36,87*
C[C@@H]1CN([C@H](C)CO)C(=O)c2cc(NC(=O)C3CCCCC3)ccc2O[C@@H](C)CCCCO[C@@H]1CN(C)C(=O)Nc1ccccc1,-3,-6,·,·,-4,-11
Cc1cc(C(=O)Nc2cccc(C(=O)O)c2)c(C)o1,-13,·,-6,7,·,·
CCOC(=O)C(=Cc1ccc(-n2cncn2)cc1)C(=O)OCC,-2,17,11,41,65*,13
S=C(NN=Cc1ccccn1)N(Cc1ccccn1)Cc1ccccn1,2,0,8,74*,-39,20
CC(=O)Nc1ccc(NC(=O)COC(=O)c2c3c(nc4ccccc24)CCN(Cc2ccccc2)C3)cc1,·,-17,0,-4,·,56
O=C(C[C@@H]1CC[C@H]2[C@@H](COC[C@H](O)CN2C(=O)c2ccccc2F)O1)N1CCN(c2ccccc2)CC1,6,-1,·,·,5,-3
O=C(CCS(=O)(=O)c1ccccc1)Nc1nc2c(s1)COc1ccccc1-2,17,-20,0,1,-6,70*
O=C(CSc1ccc(-c2ccc3c(c2)OCO3)nn1)Nc1nccs1,16,-8,-14,8,-5,-31
CC(=O)Nc1nc(C)c(-c2csc(Nc3cccc([N+](=O)[O-])c3)n2)s1,-4,·,50*,45,16,·
CCCC#Cc1ccc2c(c1)O[C@@H](CN(C)S(=O)(=O)c1cccc(OC)c1)[C@@H](C)CN([C@@H](C)CO)S2(=O)=O,-15,17,·,·,6,66*
Cc1ccc(S(=O)(=O)OCCC2=CC(=O)CCN2Cc2ccccc2)cc1,63*,2,-7,-5,25,7
Cc1ccc(Nc2nc(N)nc(CN3CCN(c4ccccc4)CC3)n2)cc1Cl,2,·,-1,4,·,·
C[C@H](CO)N1C[C@H](C)[C@@H](CN(C)Cc2ccc3c(c2)OCO3)Oc2cc(C#CCN(C)C)ccc2S1(=O)=O,-42,12,·,·,-11,·
O=C(c1ccc(S(=O)(=O)Cc2ccccc2Cl)c([N+](=O)[O-])c1)N1CCN(c2ccccn2)CC1,18,9,36,74*,49,53
CCn1c(/C=C/N(C(C)=O)c2ccccc2)[n+](CCCS(=O)(=O)[O-])c2cc(Cl)c(Cl)cc21,-3,3,1,17,·,1
C[C@@H]1CCCCO[C@@H](CN(C)C(=O)NC2CCCCC2)[C@@H](C)CN([C@@H](C)CO)C(=O)c2cc(NC(=O)Nc3ccc(C(F)(F)F)cc3)ccc2O1,1,4,·,·,13,74*
COc1ccc(NC(=O)Nc2ccc3c(c2)C(=O)N([C@H](C)CO)C[C@@H](C)[C@H](CN(C)Cc2ccc(C(F)(F)F)cc2)OCCCC[C@H](C)O3)cc1,-7,61*,·,·,12,81*
